In the supplement of paper PMC6555819:

The sequences below were run on PPARg homodimer (NR concentration 180 nM) (assay: PBM binding z-score (relative to random genomic background probes); higher = stronger binding; sequences stand for … in GC…GCGATTGACAGCGTAGAATGAAGG).
Procedure, shortened: (§1)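 Regression normalization was applied to scanned fluorescence from custom Agilent 4×180K protein-binding microarrays. Before scanning, arrays were incubated 1 h with ligand-free nuclear receptor dimers, and binding was detected with antibodies against each partner (one per run). Binding z-scores use the random background probes as reference.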

Sequence | PBM binding z-score
GGAACGAGGGCAAAGCTGATAGCATCTGTCGACG | 0.0511
CCTAGCAGGACAATCTGGGTCACTCAAGGCTTGA | 0.6
CGAACGAGGGCATGAGTCGATAGCAAATGCCGAT | 0.211
TAGCCTAGGTCATGCGGGCCAGTAAAGTGTCGGC | 0.811
CGTTACGGGTCACTGACAGGTTATAGCATTTGGA | 2.14
AGAATCAGGTTACCAAAGATCAGGGAAACGCTTG | 0.0981
CCTACTGGGCCAAAAAGGTCATCGATGCCGATAA | 3.39
ATATGTACGTTAAGGGTCATTCAGGTTGGTTCGC | 2.8
TCTCGGAGGATACGAAGGTCAGAGCTTTCCAGAG | 0.218
TCATATAGGTAAAGGTGAAAGTGGAACGATATGA | 1.46
CCTGCTAGGTCAATGGCCAGCTAAAGCAGCTCGC | 0.733
TCGGACAGGTGAAGGTAACTCAGGTACGCAGTCG | 0.536
TCATATAGGTAAAACGTGAAAGTCGGTGTGGTAA | 1.25
GCAGACAGGTGAAACGCAGGTAACTCACGGTGGC | -0.18
CGTCCAAGGTCAGAGAGGTCAGGGAATGCCGAGT | 4.31
GCTCGGAGGACAAGCTCAGAGCTTTGTCCGTAGA | -0.886
TGTAGTTGGTCACGGAGGTCACACACGACGGGTA | 2.4
CAAACTAGGTCAAGAGGTCACAGTCCGCTTCCCG | 6.23
CAAACTAGGTCAAGAGGTCGAAGTCCGCTTCCCG | 3.87
GCCTACGGGTCAAAGGTTATAGCATGAATAGAAT | 1.95

Sequence | PBM binding z-score
TAGCCTAGGTCATGGGCCAGCATACCACGCGAAC | 1.22
CGAACTGGGTCATCCAGGACAGTGAATACATTGA | 2.15
CCAGACAGGTGAAAGATAACTCAGTCTGGTACGC | 0.844
CCTACTGGGCCATCAGGTCATTGTTATCAACGTT | 1.35
CGAACTAGGACAAGGACAGTGAATCTCCGCACGC | 0.000634
CAGCCTAGGTCACGGCCAGTATAGGAGGAACGTT | 1.71
TCATATAGGTAAATGCTAGGTGAAAGCCCGATCT | 0.598
GCTCGGACGACAAGGTCAGAGCTTTGTCCGTAGA | 0.248
CAAGCTAGGTCACGAAAGGTCAAAGTCGAATGAC | 7.93
TAGGCTAGGTCATGGGCCAGTATACCACGCGAAC | 3.07
GCAGACAGGTGAAACGCAGGTAAATCAGGGTGGC | -0.379
CCTTACGGGTCAAGGTTATTGCACGGGTGGTACG | 2.22
ACTGACAGGTGATGAAGGTAACTCAGGCTATCAT | -0.378
CAAACTAGGTCATCGGAAGGTCAAAGTCCGCATG | 5.96
CAAACTAGGTAACGAAAGGTCAAAGTCGAATGAC | 3.34
TCTCGGAGGACCCGAAGGTCAGAGCTTTCCAGAG | 0.165
AACACAGGGTCATCGTAGGCCAGAGTACGCACAG | 2.34
AGAATGAGGTTATTAAGATCCGGGAATTGCGGTC | 1.11
TCATATAGGTAAATGCTAGATGAAAGTCCGATCT | -0.0567
CCTGCTAGGTCATGGTAAGCTAATCTACAGTATG | 1.24

The sequences below were run on PXR:RXRa (NR concentration 270 nM, RXRa partner concentration 90 nM) in the same assay as above.
Procedure, shortened: as §1

Sequence | PBM binding z-score
GGAACGAGGGCAAAGCTGATAGCATCTGTCGACG | 0.048
CCTAGCAGGACAATCTGGGTCACTCAAGGCTTGA | 0.609
CGAACGAGGGCATGAGTCGATAGCAAATGCCGAT | 0.0627
TAGCCTAGGTCATGCGGGCCAGTAAAGTGTCGGC | 1.51
CGTTACGGGTCACTGACAGGTTATAGCATTTGGA | 3.75
AGAATCAGGTTACCAAAGATCAGGGAAACGCTTG | 0.0669
CCTACTGGGCCAAAAAGGTCATCGATGCCGATAA | 4.69
ATATGTACGTTAAGGGTCATTCAGGTTGGTTCGC | 5.22
TCTCGGAGGATACGAAGGTCAGAGCTTTCCAGAG | 1.09
TCATATAGGTAAAGGTGAAAGTGGAACGATATGA | 1.17
CCTGCTAGGTCAATGGCCAGCTAAAGCAGCTCGC | 0.566
TCGGACAGGTGAAGGTAACTCAGGTACGCAGTCG | 0.407
TCATATAGGTAAAACGTGAAAGTCGGTGTGGTAA | 0.221
GCAGACAGGTGAAACGCAGGTAACTCACGGTGGC | -0.51
CGTCCAAGGTCAGAGAGGTCAGGGAATGCCGAGT | 5.87
GCTCGGAGGACAAGCTCAGAGCTTTGTCCGTAGA | -0.742
TGTAGTTGGTCACGGAGGTCACACACGACGGGTA | 4.14
CAAACTAGGTCAAGAGGTCACAGTCCGCTTCCCG | 5.99
CAAACTAGGTCAAGAGGTCGAAGTCCGCTTCCCG | 3.56
GCCTACGGGTCAAAGGTTATAGCATGAATAGAAT | 6.12

Sequence | PBM binding z-score
TAGCCTAGGTCATGGGCCAGCATACCACGCGAAC | 1.38
CGAACTGGGTCATCCAGGACAGTGAATACATTGA | 2.01
CCAGACAGGTGAAAGATAACTCAGTCTGGTACGC | -0.0544
CCTACTGGGCCATCAGGTCATTGTTATCAACGTT | 1.63
CGAACTAGGACAAGGACAGTGAATCTCCGCACGC | -0.249
CAGCCTAGGTCACGGCCAGTATAGGAGGAACGTT | 2.34
TCATATAGGTAAATGCTAGGTGAAAGCCCGATCT | 0.505
GCTCGGACGACAAGGTCAGAGCTTTGTCCGTAGA | 1.73
CAAGCTAGGTCACGAAAGGTCAAAGTCGAATGAC | 7.36
TAGGCTAGGTCATGGGCCAGTATACCACGCGAAC | 1.42
GCAGACAGGTGAAACGCAGGTAAATCAGGGTGGC | -0.152
CCTTACGGGTCAAGGTTATTGCACGGGTGGTACG | 3.62
ACTGACAGGTGATGAAGGTAACTCAGGCTATCAT | -0.393
CAAACTAGGTCATCGGAAGGTCAAAGTCCGCATG | 5.37
CAAACTAGGTAACGAAAGGTCAAAGTCGAATGAC | 5.5
TCTCGGAGGACCCGAAGGTCAGAGCTTTCCAGAG | 1.42
AACACAGGGTCATCGTAGGCCAGAGTACGCACAG | 4.91
AGAATGAGGTTATTAAGATCCGGGAATTGCGGTC | 0.959
TCATATAGGTAAATGCTAGATGAAAGTCCGATCT | 0.422
CCTGCTAGGTCATGGTAAGCTAATCTACAGTATG | 1.15
